Experimental data taken from PubChem BioAssay (NCI).
About 83,000 compounds went through this panel and 20% of them were active in at least one assay; those are over-represented in the sample as a whole.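 96-well plates, one dose, 48 hours. Percent growth reported; active if below 10.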 Values without a mark were called inactive. The source made the active and inactive calls.

How the values were obtained:
Assay in all cases: NCI-60 one-dose screen, 48 h (100 = growth as untreated, 0 = no growth, -100 = all killed)
Conditions in all cases: 10 µM unless noted
SK-MEL-2 melanoma = tested on: SK-MEL-2 melanoma
EKVX NSCLC = tested on: EKVX NSCLC
SN12C renal = tested on: SN12C renal
UO-31 renal = tested on: UO-31 renal
TK-10 renal = tested on: TK-10 renal
A498 renal = tested on: A498 renal
CCRF-CEM leukemia = tested on: CCRF-CEM leukemia
MOLT-4 leukemia = tested on: MOLT-4 leukemia

Structure (SMILES)	growth (SK-MEL-2 melanoma)	growth (EKVX NSCLC) [%]	growth (SN12C renal) [%]	growth (UO-31 renal)	growth (TK-10 renal)	growth (A498 renal)	growth (CCRF-CEM leukemia)	growth (MOLT-4 leukemia)
CC(Cc1cccc(C(F)(F)F)c1)NCCOC(=O)c1ccccc1 (stereo not drawn)	113%	84.6	99.8	85.4%	129%	107%	105%	96.1%
O[C@@H]1CCO[C@H](c2ccc3ccccc3c2)C1	96%	102	101	93.4%	93.9%	73.3%	103%	99.1%
Cc1nc(-c2ccc(Cl)cc2)ccc1NC(=O)Nc1cccc(C(F)(F)F)c1	95.4%	101	93.7	90.8%	90.7%	95.2%	78.6%	88.2%
COc1ccc(/C=C/C(=O)c2ccc(Oc3ncnc4ccccc34)cc2)cc1OC	89.8%	77.7	79	51.1%	96.6%	98.9%	46.4%	56.6%
Cc1c(C(C)(C)C)cc(C(C)(C)C)c2c1CN(C)CO2	96.7%	105	107	97%	102%	106%	93.7%	109%
C=C1C(=O)O[C@H]2[C@H]1CC/C(COC(=O)OC/C1=C/CC[C@@]3(C)O[C@H]3[C@H]3OC(=O)[C@@H](CN(C)C)[C@@H]3CC1)=C\CC[C@@]1(C)O[C@@H]21	27.4%	48.8	10.7	-16.2% (active)	-42.7% (active)	58.5%	-13.3% (active)	-30.9% (active)
CCN(CC)CCC(C(=O)O)(c1ccccc1)c1ccccc1	112%	96.1	103	89.1%	97.9%	102%	96.6%	89.4%
COc1cc2c(cc1OC)-c1c(oc3c4c(ccc3c1=O)OC(C)(C)C=C4)CO2	74.3%	57.7	92.2	66.9%	67.9%	56.1%	69.5%	55.1%
CC(C)(C)C(=O)Nc1nc2c(s1)CCc1ccn(S(=O)(=O)c3ccccc3)c1-2	81.8%	87.7	112	62.7%	82.1%	101%	92.9%	70.8%
COc1ccc(NC(=O)Nc2ccc(-c3ccc(OC)c(OC)c3)nc2C)cc1	79.6%	91.1	64.4	81.7%	60.4%	71.9%	97.2%	85.6%
C=CCOc1ccc(/C(Cl)=N/N=C(\Cl)c2cc(OC)c(OC)c(OC)c2)cc1	71.8%	88.7	84.1	68%	96.4%	76.8%	34%	30.8%
C=CC(C)(O)CCC1C(=C)CCC2C(C)(C)CCCC12C (stereo not drawn)	92.2%	96.7	108	90.3%	83.3%	106%	124%	89.9%
C#C[C@H](O)/C=C/CCCCCCC#C[C@H](O)CC[C@@H](O)C#CCCCCCC/C=C/[C@@H](O)C#C	92.7%	90.2	69.1	-82.6% (active)	106%	102%	-37.3% (active)	0.882% (active)
CC12CCC3C(CCC4CC(O)CCC43C)C1C/C(=C/O)C(=O)O2 (stereo not drawn)	104%	104	104	91%	89.4%	62.7%	92.6%	101%
N#Cc1c(N)nc(Cl)c(C#N)c1C(=O)c1ccccc1	19.4%	87.8	35.7	32.4%	48.6%	108%	10.2%	19.7%
COc1ccc(-n2c(-c3ccc(NC(=O)CCCl)cc3)nnc2-c2cc(OC)c(OC)c(OC)c2)cc1	48.3%	51.2	72.3	43.8%	70.2%	65.4%	16.8%	6.29% (active)

Structure (SMILES)	growth (SK-MEL-2 melanoma)	growth (EKVX NSCLC) [%]	growth (SN12C renal) [%]	growth (UO-31 renal)	growth (TK-10 renal)	growth (A498 renal)	growth (CCRF-CEM leukemia)	growth (MOLT-4 leukemia)
Cc1ccc(Cn2cc(COc3ccc4c5ccnc(C)c5n(CCCc5ccccc5)c4c3)nn2)cc1	94.7%	80.7	94.5	55.7%	97.8%	73.5%	91.9%	78.2%
COc1ccc(-c2nnc(SCC(=O)Nc3ccc(C(=O)/C=C/c4ccccc4)cc3)o2)cc1OC	98%	100	103	83.9%	96.1%	95.7%	102%	89.1%
C=C1c2c(Cl)ccc(O)c2C(O)=C2C(=O)[C@]3(O)C(O)=C(C(N)=O)C(=O)[C@@H](N(C)C)[C@@H]3[C@@H](O)[C@H]12	-10.9% (active)	36.4	10.8	4.78% (active)	7.64% (active)	-10% (active)	4.46% (active)	-11.5% (active)
CC1(C)CC(=O)C2=C(C1)OC1=C(C(=O)CC(C)(C)C1)C2c1ccc(OCc2cn(-c3ccc(F)cc3F)nn2)cc1	93.8%	99.4	99.4	89.6%	109%	46.9%	84.9%	77.2%
C[C@@H]1CC2C3C[C@H](F)C4=CC(=O)C=C[C@]4(C)[C@@]3(F)[C@@H](O)C[C@]2(C)[C@@]1(O)C(=O)CO (stereo partly drawn)	94.2%	64.9	51.6	71.6%	102%	123%	40%	76.8%
C=C1C(=O)O[C@H]2[C@H]1CC/C(C(=O)NCCOCCOCC(=O)Nc1ccc(OC)c(C(N)=O)c1O)=C\CC[C@@]1(C)O[C@@H]21	82.1%	95.7	94.3	87.3%	76.1%	105%	64.6%	66.2%
COc1ccc2c(c1)OC(N(C(C)=O)C(C)=O)=C(C#N)C2c1ccc(F)cc1 (stereo not drawn)	25.1%	47.9	51.5	45.8%	71.2%	12.8%	10.9%	28.7%
COc1cc(C(=O)NNC(=O)c2ccccc2C(=O)O)cc(OC)c1OC	49.3%	83.4	40.9	49%	72%	78.7%	5.04% (active)	-5.79% (active)
CCc1c(C)c2cc3c(c(C)c2oc1=O)OCC(=O)N3	77.5%	35.9	72.9	37.3%	15.1%	43.6%	84.3%	80.7%
Cc1ccc(/C=C2/C(=O)Nc3cc(Cl)c(-c4csc(N)n4)cc32)cc1	49.3%	62.1	81	67.4%	115%	79.3%	43.5%	51.3%
C#CCn1c(-c2cc(OC)c(OC)cc2Br)nc(-c2ccccc2)c1-c1ccccc1	28.1%	37.4	69.6	33.9%	67.1%	37.7%	39.2%	31.6%
O=C(CSc1nnc(-c2ccc(Cl)cc2)o1)Nc1ccc(C(=O)/C=C/c2ccccc2)cc1	92.9%	98	95.5	80.1%	93.7%	95.7%	86.1%	93.1%
N#Cc1c2c(c(N)[nH]c1=O)C(=O)NC2(O)c1ccccc1 (stereo not drawn)	97.9%	98.1	113	89.1%	93%	106%	100%	95.4%
CCN(CC)C(=O)C1CCN(C(=O)c2ccccc2)CC1	98.3%	101	101	89.2%	87.1%	85.7%	80.9%	92.2%
Cc1nc(N)nc(SCc2ccccc2)c1Br	89.9%	85.7	91.6	54.7%	112%	63.4%	82.4%	63.7%
